Screening data: PubChem, National Center for Advancing Translational Sciences (NCATS)
An excerpt weighted towards active compounds, which were near 10% of everything screened.
NPR1 antag: antagonists of human natriuretic peptide receptor Npr1 | HEK293 hNpr1 GloSensor cGMP, ANP-stimulated luminescence | Potency, µM (series often up to 46.3 µM), for the others: at the top dose activity change, negative = inhibition, hits mostly inhibitors | hit rate 1.6% among 76,000 | AID 1347048; calls by dose curve; further: on the % scale 0 is the no-effect control and ±100 the full control effect; nearly all actives have a fitted effect of over 60% in size
Target sequence (P16066 whole entry, looked up): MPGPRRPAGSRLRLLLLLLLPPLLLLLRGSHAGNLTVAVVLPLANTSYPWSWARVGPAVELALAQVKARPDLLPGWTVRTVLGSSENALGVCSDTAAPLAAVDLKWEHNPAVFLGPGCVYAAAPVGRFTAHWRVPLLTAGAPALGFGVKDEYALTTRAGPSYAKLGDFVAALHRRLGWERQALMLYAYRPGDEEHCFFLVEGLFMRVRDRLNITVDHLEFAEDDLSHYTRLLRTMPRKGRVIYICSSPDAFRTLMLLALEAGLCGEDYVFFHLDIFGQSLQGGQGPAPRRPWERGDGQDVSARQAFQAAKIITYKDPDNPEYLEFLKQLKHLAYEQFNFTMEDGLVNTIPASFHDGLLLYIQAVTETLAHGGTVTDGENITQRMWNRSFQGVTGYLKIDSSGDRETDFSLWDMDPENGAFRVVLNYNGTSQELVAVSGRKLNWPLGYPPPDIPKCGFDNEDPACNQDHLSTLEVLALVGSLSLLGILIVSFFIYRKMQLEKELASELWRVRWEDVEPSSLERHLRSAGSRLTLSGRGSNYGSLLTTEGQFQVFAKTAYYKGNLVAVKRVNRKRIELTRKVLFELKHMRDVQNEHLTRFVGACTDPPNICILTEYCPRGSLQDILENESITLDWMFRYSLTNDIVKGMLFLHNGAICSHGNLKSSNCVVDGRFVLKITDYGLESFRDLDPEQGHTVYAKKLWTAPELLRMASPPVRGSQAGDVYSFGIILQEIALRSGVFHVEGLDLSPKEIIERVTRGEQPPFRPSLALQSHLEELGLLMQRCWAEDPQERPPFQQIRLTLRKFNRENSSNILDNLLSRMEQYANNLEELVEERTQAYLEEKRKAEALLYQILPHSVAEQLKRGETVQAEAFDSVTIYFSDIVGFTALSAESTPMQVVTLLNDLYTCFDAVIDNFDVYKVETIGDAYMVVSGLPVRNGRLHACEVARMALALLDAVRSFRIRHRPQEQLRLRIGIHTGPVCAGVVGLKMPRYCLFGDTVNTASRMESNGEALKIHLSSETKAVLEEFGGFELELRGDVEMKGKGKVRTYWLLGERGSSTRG
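Compound pre-incubated 30 min at room temperature on GloSensor-loaded HEK293 cells stably carrying hNpr1 and the pGS-40F cGMP biosensor. Stimulation uses hNppA at 0.1 nM final; luminescence is taken at baseline and 20 min post-agonist.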
HEK293 tox: HEK 293 cell cytotoxicity. HEK 293 viability, ATP luminescence (CellTiter-Glo), 48-72 h. Potency, µM (series often up to 115 µM), for inactives: top-dose activity change, negative = cytotoxicity, actives largely listed as inhibitors. hit rate 6.6% among 94,000. AID 1345083; further: on the % scale 0 is the no-effect control and ±100 the full control effect; nearly all actives have a fitted effect of over 60% in size
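250 HEK 293 cells/well; compound by pintool; incubated 48 or 72 hr at 37 degree Celsius; CellTiter-Glo added, 10 min RT, luminescence imaged.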
3T3 cytotox: cytotoxic compounds in NIH 3T3 cells; NIH 3T3 viability, CellTiter-Glo ATP luminescence, 48-72 h; AID 1345082; Potency, µM (top dose mostly 96.7 µM), for the others: at the highest dose activity change, negative = cytotoxicity, usual class: inhibitors; hit rate 4.3% among 94,000; further: on the % scale 0 is the no-effect control and ±100 the full control effect; nearly all actives have a fitted effect of over 55% in size
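ATP-dependent luminescence (CellTiter-Glo) served as the viability signal for NIH 3T3 cells treated with compound for 48 or 72 hr at 37 °C.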
FLuc inh-1: Photinus pyralis luciferase inhibition | P08659 | purified P. pyralis luciferase, luminescence, biochemical | Potency, µM (series often up to 115 µM), hits mostly inhibitors | hit rate 2.5% among 76,000; further: on the % scale 0 is the no-effect control and ±100 the full control effect; nearly all actives have a fitted effect of over 65% in size
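Purified 10nM P. pyralis luciferase with 10uM D-luciferin and 10uM ATP in 50mM Tris acetate pH 7.5, 10mM Mg acetate, 0.01% Tween-20, 0.05% BSA. qHTS titration; luminescence read by CCD imager.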
GPT2 inhibitor: GPT2 alanine aminotransferase inhibition | hit rate 0.25% among 100,000 | Potency, µM (titrated, usually from 57.7 µM), without a hit: at the top dose activity change, negative = inhibition, hits mostly inhibitors | Recombinant GPT2, coupled pyruvate oxidase/HRP Amplex Red fluorescence | AID 1671188; further: on the % scale 0 is the no-effect control and ±100 the full control effect; nearly all actives have a fitted effect of over 60% in size
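Recombinant GPT2 (10ng/uL) with 250uM a-KG and 2mM L-alanine, 30 min at room temperature, in HEPES pH 7.5 buffer. Pyruvate detected by pyruvate oxidase/HRP/Amplex Red fluorescence after 30 min in the dark; AOA (50uM) as positive control.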
FLuc SDR no ATP: firefly luciferase binding stabilization, ATP absent; Potency, µM (doses to about 32.7 µM), for the others: at the highest dose activation (signal gain), actives largely listed as activators; Purified FLuc-C-HiBiT, Nano-Glo HiBiT luminescence, no ATP; shares compounds with FLuc inh-1; hit rate 7.8% among 1,300; further: nearly all actives have a fitted effect of over 55% in size
FLuc SDR ATP: firefly luciferase binding stabilization, ATP added | purified FLuc-C-HiBiT + ATP, HiBiT complementation luminescence | shares compounds with FLuc inh-1 | Potency, µM (top dose mostly 32.7 µM), inactives show top-dose activation (gain of signal), hits mostly activators | hit rate 8.7% among 1,300;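 further: signal reports ligand binding via conformational change of the enzyme rather than luciferase catalysis; % of control where 0% means no effect; nearly all actives have a fitted effect of over 55% in size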
FLuc inh-2: inhibitors of firefly luciferase enzymatic activity | Potency, µM (series often up to 32.7 µM), for the others: at the top dose activity change, negative = inhibition, actives largely listed as inhibitors | hit rate 42% among 1,300 | shares compounds with FLuc inh-1 | purified FLuc-C-HiBiT enzyme, luciferin luminescence; further: on the % scale 0 is the no-effect control and ±100 the full control effect; nearly all actives have a fitted effect of over 70% in size
An asterisk follows results filed as active; [ ] = dose if it differs, or a comment. Unless noted, the call rests on the fitted dose curve; in most records, active means well fitted curve in the direction sought with a large enough effect; inconclusive means small, poorly fitted or top-dose-only effect, or another doubt; inactive means no such curve, though single readings can be large; an effect the other way counts as inactive or inconclusive. Potency means the concentration at half of the fitted maximal effect.

For COc1ccc(CN2CCCCCNC(=O)[C@@H]3CCC[C@@H]32)cc1Cn1ccnc1 the results were NPR1 antag -2.6%, HEK293 tox inconclusive, 3T3 cytotox inconclusive, FLuc inh-1 inactive and GPT2 inhibitor inactive.
For COc1ccc(-c2cc(C[C@@H]3CC[C@H](O)[C@@H](CNC(=O)NCc4ccccc4)O3)no2)cc1 the results were NPR1 antag -17.8%, HEK293 tox inconclusive, 3T3 cytotox inconclusive, FLuc inh-1 inactive and GPT2 inhibitor -3.6%.
For O=C(Nc1cccc(Cl)c1)C1CCN(C(=O)c2ncn3c2COC(c2ccc(F)cc2)C3)CC1 (stereo unspecified) the results were NPR1 antag inconclusive, HEK293 tox inconclusive, 3T3 cytotox -10.0%, FLuc inh-1 inconclusive and GPT2 inhibitor inactive.
COCCn1c(C)nnc1-c1cc(-c2ccccc2Oc2ccccc2)ccn1 was read as NPR1 antag -6.5%[70.6 µM], HEK293 tox inconclusive, 3T3 cytotox inconclusive, FLuc inh-1 inactive and GPT2 inhibitor 0.3%[88.5 µM].
For FC(F)(F)Oc1ccc(CNC2(Cc3cc(-c4ccccn4)on3)COC2)cc1 the results were NPR1 antag -1.7%[70.6 µM], HEK293 tox inconclusive, 3T3 cytotox -21.7%[138 µM], FLuc inh-1 inactive and GPT2 inhibitor -13.1%[88.5 µM].
`CC(C)NC(=O)N1CCC2(CC1)CN(C(=O)c1cccc3[nH]ccc13)Cc1ccccc1O2` gave HEK293 tox inconclusive, 3T3 cytotox -13.1% and GPT2 inhibitor inactive.
`Cc1ccc(C2Cn3nnc(C(=O)N4CCC(C(=O)NC5CC5)CC4)c3CO2)cc1` (stereo unspecified) gave NPR1 antag -3.4%, HEK293 tox -4.7%, 3T3 cytotox -17.5%, FLuc inh-1 10µM*, GPT2 inhibitor inactive, FLuc SDR no ATP 12.1%, FLuc SDR ATP inconclusive and FLuc inh-2 inconclusive.
For COc1c(C(CC(C)C)OC(C)=O)ccc(Oc2c(O)cc(C)cc2/C=C/C(C)=O)c1C(=O)O (stereo unspecified) the results were GPT2 inhibitor -53.1%[27.3 µM].
`O=C(Nc1ccc(Cl)cc1)NC1CCCN(c2ccc3nnc(-c4ccccc4)n3n2)C1` (stereo unspecified) gave HEK293 tox -18.9% and 3T3 cytotox -17.2%.
For COc1cccc(-c2ccc(C(=O)N3CCC(NC(=O)c4ccc(C)cc4)CC3)cc2)c1 the results were HEK293 tox inconclusive, 3T3 cytotox -31.8% and GPT2 inhibitor 3.8%.
`O=C(Cn1nc2c(cc1=O)CCCCC2)Nc1nc(-c2cccnc2)cs1` gave NPR1 antag -1.0%, HEK293 tox inconclusive, 3T3 cytotox -29.6%, FLuc inh-1 inactive and GPT2 inhibitor 3.4%.
`Cc1ccc(-c2cc(C(=O)O)n(C)c2)cc1` gave NPR1 antag -13.6%, HEK293 tox -0.2%, 3T3 cytotox -28.9%, FLuc inh-1 15.8µM*, GPT2 inhibitor inactive, FLuc SDR no ATP 10.8%, FLuc SDR ATP inconclusive and FLuc inh-2 inconclusive.
Screening CCc1cnc(N2CCC(COc3ccc4c(cnn4CCC(=O)O)c3)CC2)nc1 returned NPR1 antag -0.5%[70.6 µM], HEK293 tox -6.4%[172 µM], 3T3 cytotox inconclusive, FLuc inh-1 inconclusive and GPT2 inhibitor -2.0%[88.5 µM].
For Cc1cccc(NC(=O)c2ccc(CN3C(=O)NC4(CCOCC4)C3=O)cc2)c1 the results were NPR1 antag -25.0%, HEK293 tox inconclusive, 3T3 cytotox -4.4%, FLuc inh-1 inconclusive and GPT2 inhibitor inactive.
